31 compounds from PubChem BioAssay AID1347076 (National Center for Advancing Translational Sciences (NCATS), 2019) can be followed below.

SMILES strings stand for the structures. In all, about 400,000 compounds went through this assay and about 13,000 (3.2%) were called active. About 18% were inconclusive and are not listed. Calls follow the shape of the dose curve; as a rule, active = well fitted cell-killing curve with a large enough effect; inconclusive = small, poorly fitted or top-dose-only effect, or effect the other way; inactive = flat fitted curve, though single readings scatter. The sample as a whole holds a higher share of actives than the screen did.
% is scaled to controls: 0 for no effect and ±100 for the full control effect; potency is read from the fitted curve at half-maximal effect.

A short description of this test: qHTS assay for MDR1-selective chemotherapeutics: Primary screen using the drug-selected MDR subline cells KB-V1. Also: nearly all actives have a fitted effect of over 60% in size. To be noted: KB-V1 MDR cells viability, CellTiter-Glo, 72 h; series mostly up to 46.1 µM; activity change, negative = cytotoxicity: at the top concentration. The method, boiled down: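 Readout: CellTiter-Glo luminescence, 10 min after addition. Cells: KB-V1 MDR subline, 72 h at 37 degrees C with compound. Analysis: corrected, normalized data fitted to concentration-effect curves.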
With `COC(=O)c1cnn(-c2ccc(C(=O)Nc3ccc(OC(F)(F)F)cc3)cc2)c1N`, the “activity change, negative = cytotoxicity” value was 1.13% (inactive). For the compound `COc1cc(NC(=O)Cn2nc(-c3ccc(C)c(C)c3)ccc2=O)cc(OC)c1`, the “activity change, negative = cytotoxicity” value is 8.58% (inactive). As for `COc1ccc(C2=NN(C(C)=O)C(c3ccccc3)C2)cc1` (stereo unspecified), the “activity change, negative = cytotoxicity” value was -2.5% (inactive). On to `CCc1nc2c(OCC(N)=O)cccn2c1N(C)C(=O)c1ccc(OC)cc1`, for which the “activity change, negative = cytotoxicity” value was 0% (inactive).

For the compound `O=C(Nc1ccccc1)c1ccc(NC(=O)c2cccs2)cc1`, the “activity change, negative = cytotoxicity” value was 0% (inactive). Take `CCn1cc(C(=O)N2CCN(C3CCCCC3)CC2)c2cc(OC)c(OC)cc2c1=O`: the “activity change, negative = cytotoxicity” value is 17.4% (inactive).

In the case of `CCCOc1ccccc1C1CC(=O)Nc2cc3c(cc21)OCO3` (stereo unspecified), the Potency is 4.61 µM (active). Turning to `Cc1ccc2nc(COc3cccc(NC(=O)c4cccc(Cl)c4)c3)cc(=O)n2c1`, the “activity change, negative = cytotoxicity” value is -2.75% (inactive). Regarding `O=C(NC1CC1)c1cccc(Br)c1`, the “activity change, negative = cytotoxicity” value is 7.99% (inactive). Turning to `Nc1nnc(SCC(=O)Nc2ccc3nc(SCC(=O)Nc4ccccc4)sc3c2)s1`, the Potency was 23.1 µM (active). For `COc1ccc2c(c1)CCc1c(C(=O)Nc3c(C)n(C)n(-c4ccccc4)c3=O)noc1-2`, the Potency is 18.4 µM (active). Regarding `O=C(c1ccc2c(c1)N(Cc1ccccc1F)C(=O)c1ccccc1S2(=O)=O)N1CCOCC1`, the “activity change, negative = cytotoxicity” value is -15.2% (inactive). The same measure, in the same setting: for `CCCCCCN1C[C@H](O)[C@@H](n2cc(C3CC3)nn2)C[C@@H]1c1ccc(Cl)cc1` the value was 0% (inactive). Still for that read-out and setting: for `O=C(Nc1cccc(Cl)c1)c1csnn1` the value was 12% (inactive); for `Clc1ccc(-c2cccc3nccn23)cc1`, -9.65% (inactive); for `O=C(NC(c1ccc(Cl)cc1)c1cnccn1)C1CCN(Cc2ccc(Cl)cc2)CC1` (stereo unspecified), -6.8% (inactive). In the case of `CCN(CC(=O)Nc1ccc2c(c1)OCCO2)Cc1cc(=O)oc2cc(C)c(C)cc12`, the Potency was 5.17 µM (active). With `C=CCNc1ncnc2ccc(Br)cc12`, the Potency was 20.6 µM (active). Consider `Cc1ccc(-c2cc(-c3coc4ccccc4c3=O)c3c(n2)-c2cc(Cl)ccc2OC3)cc1`, for which the “activity change, negative = cytotoxicity” value was 23.8% (inactive). Still for that read-out and setting: for `CCCNC(=O)C(CC)n1nc(CC)n2c(cc3oc(C)cc32)c1=O` (stereo unspecified) the value was -12% (inactive). As for `COc1cccc(CNc2nc3cc(-c4csc5ccccc45)sc3c(=O)n2C)c1`, the “activity change, negative = cytotoxicity” value is 1.56% (inactive). For the compound `CS(=O)(=O)N1CCCCC1c1cc(C(=O)NCc2ccccc2)no1` (stereo unspecified), the “activity change, negative = cytotoxicity” value was -1.31% (inactive). Turning to `CC(C)c1nc2ccc(C(=O)O)cc2[nH]1`, the “activity change, negative = cytotoxicity” value is -8.64% (inactive). Consider `O=C(CCN1CCCCC1)Nc1ccc(F)c(F)c1`, for which the “activity change, negative = cytotoxicity” value was -4.41% (inactive).

Consider `CCC(=O)N1c2ccccc2CC1C(=O)N1CCN(c2cccc(OC)c2)CC1` (stereo unspecified), for which the “activity change, negative = cytotoxicity” value is -2.51% (inactive). In the case of `O=C(OCc1ccc(Br)cc1)c1cccc(-c2nnc(-c3ccccc3)o2)c1`, the Potency is 9.2 µM (active). Take `CN(CC(=O)O)S(=O)(=O)c1ccc2oc3ccccc3c2c1`: the “activity change, negative = cytotoxicity” value is 10.8% (inactive). Turning to `COc1ccc2c(c1)C=C(C(=O)NCc1cc(Br)ccc1OC)CO2`, the “activity change, negative = cytotoxicity” value is 7.07% (inactive). On the same count and under the same terms, for `O=C(CC1CCCCC1)NCc1ccccc1` the value was -3.84% (inactive); for `Cc1ccc(S(=O)(=O)N2CCN(c3ccccc3)CC2)cc1C`, -13.5% (inactive).

As to `O=C(N=C1SC2CS(=O)(=O)CC2N1Cc1ccccc1)c1ccccc1` (stereo unspecified), the “activity change, negative = cytotoxicity” value is -2.4% (inactive).
